# Screening results as filed in PubChem.
# Shown are actives, neighbours in structure and some others; about 1.5% of the full set was active somewhere.
# rTrxR1 inhibitor: rat TrxR1 inhibition; 1% of 390,000 active; recombinant rTrxR1, NADPH fluorescence consumption, selenite substrate; O89049; Potency, µM (highest dose often 114 µM), for inactives: at the top dose activity change, negative = inhibition, usual class: inhibitors; AID 588453; also: potency is read from the fitted curve at half-maximal effect; nearly all actives have a fitted effect of over 65% in size
# Target sequence (O89049 whole entry, looked up): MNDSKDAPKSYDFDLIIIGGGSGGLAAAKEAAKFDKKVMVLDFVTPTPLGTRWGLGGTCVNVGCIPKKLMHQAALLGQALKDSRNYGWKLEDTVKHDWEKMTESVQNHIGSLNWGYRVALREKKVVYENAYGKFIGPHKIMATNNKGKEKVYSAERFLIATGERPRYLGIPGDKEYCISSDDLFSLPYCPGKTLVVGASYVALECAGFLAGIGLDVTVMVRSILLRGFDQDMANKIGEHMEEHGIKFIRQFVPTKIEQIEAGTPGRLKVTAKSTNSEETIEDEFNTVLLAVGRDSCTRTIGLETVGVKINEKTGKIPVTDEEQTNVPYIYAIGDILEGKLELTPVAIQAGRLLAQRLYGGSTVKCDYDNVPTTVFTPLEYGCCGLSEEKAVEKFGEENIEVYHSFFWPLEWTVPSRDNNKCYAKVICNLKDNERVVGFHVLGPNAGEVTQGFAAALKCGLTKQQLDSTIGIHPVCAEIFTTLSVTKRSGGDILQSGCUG
#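 Rat TrxR1 (90 nM in the dispensed reagent) was pre-reduced with 400 uM NADPH for 5 min at room temperature, then incubated with compound for 15 min. After 400 uM selenite was added, NADPH fluorescence (Ex 340/Em 450 nm) was followed for 8 min.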
# IDH1 R132H inh: inhibitors of human mutant IDH1 R132H. O75874. IDH1-R132H enzyme, NADPH consumption, diaphorase/resazurin fluorescence. Potency, µM (highest dose often 76.6 µM), for inactives: at the highest dose activity change, negative = inhibition, actives largely listed as inhibitors. 0.093% of 390,000 active. AID 602179; also: potency is read from the fitted curve at half-maximal effect; nearly all actives have a fitted effect of over 65% in size
#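 IDH1-R132H (0.5 ug/mL) preincubated 30 min with compound, then NADPH (0.016 mM) and alpha-KG (2 mM) added; 80 min at RT, pH 7.5. Remaining NADPH coupled via diaphorase/resazurin to fluorescence (540/590 nm); concentration-response curves normalized to no-enzyme control.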
# Coupling enz: coupling enzyme interference in Giardia aldolase counter-screen; coupling enzyme system counterscreen, AmpLite Red fluorescence; activity change, negative = inhibition, % at 58.2 µM, hits read low; 0.67% of 290,000 active; AID 2472; in the data active = activity change below about -30%
#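 Compounds tested against the coupling enzymes alone at 57.5 uM final; readout was AmpLite Red fluorescence (525/598 nm) after 20 min at RT.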
# Eya2 inh: Eya2 (human) phosphatase inhibition; AID 488837; recombinant Eya2, OMFP fluorescence dephosphorylation (OMFP is methylfluorescein phosphate); O00167; Potency, µM (top dose mostly 76.9 µM), inactives show at the highest dose activity, negative = inhibition, usual class: inhibitors; 0.006% of 330,000 active; also: potency is read from the fitted curve at half-maximal effect
#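 Eya2 (0.2 uM) preincubated 10 min at ambient with compound, then OMFP substrate added at 50 uM; 10 min reaction in 50 mM HEPES pH 7.5, 50 mM NaCl, 5 uM MgCl2, 0.05% BSA, 1 mM DTT. Fluorescence read at Ex 485/Em 525 nm.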
# TrxR1 substrate: substrates of rat thioredoxin reductase 1. purified TrxR1 substrate turnover, NADPH consumption readout. 0.01% of 390,000 active. Potency, µM (series often up to 114 µM), without a hit: at the top dose activity change, negative = substrate turnover. AID 588456; also: potency is read from the fitted curve at half-maximal effect; nearly all actives have a fitted effect of over 50% in size
#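 Rat TrxR1, dispensed at 90 nM, was prereduced with 400 uM NADPH (final) for 5 min at ~22 deg C, then incubated with compound 15 min before 400 uM selenite. A first-read NADPH fluorescence drop versus no-compound background flagged substrates.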
# The depositor's hits bear a star; ? = inconclusive; nt = no result given; ! = not confirmed by another sample; [ ] = remark or other dose. Unless noted, calls follow the shape of the dose curve; as a rule, active = well fitted curve in the direction sought with a large enough effect; inconclusive = small, poorly fitted or top-dose-only effect, or another doubt; inactive = no such curve, though single readings can be large; an effect the other way counts as inactive or inconclusive. % is scaled to controls: 0 for no effect and ±100 for the full control effect.
SMILES,rTrxR1 inhibitor,IDH1 R132H inh,Coupling enz,Eya2 inh,TrxR1 substrate
COc1ccc(S(=O)(=O)N2CCN(c3nc(-c4ccccc4)nc4ccccc34)CC2)cc1,28%,nt,nt,nt,6%
COc1cc(C2c3c(-c4ccccc4)n[nH]c3C(=O)N2c2ccccc2)ccc1O (centres undefined),?,-15%,1,-3%,-3%
Fc1ccc(F)c(C2=NNC(=Nc3ccccc3F)SC2)c1,12%,?,1,6%,-4%
COC(=O)/C(=C/Nc1ccc(O)cc1)[N+](=O)[O-],6%[57.1 µM],4%,-36*,4%,-3%[57.1 µM]
Cc1ccc(-c2nnc(Sc3nc4ccccc4o3)c3ccccc23)cc1,-35%,-6%,-3,-18%,1%
CCCCOc1ccc(C(O)(CCN2CCOCC2)c2ccccc2)cc1 (centres undefined),40µM*,-1%,2,4%,-5%
COc1cc(OC)c(C(=O)CCC(=O)O)cc1OC,-9%,9%,2,5%,-12%
O=C1OC(c2cc(I)c(O)c(I)c2)(c2cc(I)c(O)c(I)c2)c2ccccc21,nt,nt,3,nt,nt
CC1=NN=C(c2ccccc2)C(c2c[nH]c3ccccc23)N1O (centres undefined),?,5%,-3,4%,0%
COc1ccccc1-c1ccc(/C=C2\C=CC(=O)O2)o1,14µM*,16%,3,?,2%[57.1 µM]
CC1CCCC(NC(=O)NC(=O)CCl)C1C (centres undefined),7.9µM*,-10%,-8,0%,0%
O=C(Cc1ccc(S(=O)(=O)N2CCOCC2)s1)Nc1nc2c(s1)CCCC2,-22%,7%,-59*,4%,-2%
O=[N+]([O-])c1c(Nc2ccc(O)cc2)cc(Cl)c2nonc12,?,-18%,3,-9%,3%[57.1 µM]
CCN(CC)c1nc(N)c2c(N)nc(OC)cc2c1C#N,-5%,-8%,nt,nt,-26%
COc1ccc(S(=O)(=O)Cc2ccc(C(=O)N3CCc4ccccc4C3)o2)cc1,50µM*,11%,1,3%,6%
COc1ccc2[nH]c(=O)c(C(c3nnnn3CC3CCCO3)N3CCCCC3)cc2c1 (centres undefined),11%[57.1 µM],6%,0,1%,23%
OCCC1CN(Cc2ccccc2O)CCN1CCCc1ccccc1 (centres undefined),6%,0%,-1,6%,-5%
COc1cc(CCN2C(=O)N[C@@H](c3ccccc3)C(C(C)=O)=C2C)cc(OC)c1OC,nt,nt,7,nt,nt
COc1ccc(OC)c(/C=C/c2ccc3ccccc3[n+]2C)c1,-16%,nt,nt,nt,-6%
C=C(CN(C)C)C(=O)c1ccc(C)cc1C,2µM*,-2%,nt,nt,15%[11.4 µM]
O=S(=O)(NC(=S)NC1CCCCC1)c1ccccc1,3.2µM*,-7%,-7,5%,-6%
Nc1c(C(=O)NCc2ccco2)c2nc3ccccc3nc2n1CCc1ccccc1,-21%,-19%,-34*,-18%,53%
COc1ccc(CCn2c(=S)[nH]c(=O)c3cccnc32)cc1OC,-16%,nt,nt,nt,-4%
C=C1C=C(C)n2ncc(C(=O)Nc3cccc4cnccc34)c2N1,15%,nt,nt,nt,2%
CC(C)C(=O)SCCCCCCC(=O)Nc1nc(-c2ccccc2)cs1,nt,nt,-2,nt,nt
CC(C)(C)n1ncc2c(=O)n(Cc3ccc(Cl)c(F)c3)cnc21,11%,nt,nt,nt,5%
O=C(Nc1cccc(Nc2ccccc2)c1)c1cnn2c1NC(=C1CC1)C=C2C(F)F,12%,nt,nt,nt,-3%
O=[N+]([O-])c1cc(Cl)ccc1Nc1nc(Nc2ccc(Cl)cc2[N+](=O)[O-])nc(N2CCOCC2)n1,-10%,nt,nt,nt,-19%
CCn1c(C)cc(=S)c2ccccc21,?,0%,-42*,-21%,8%[57.1 µM]
